Reference: ChEMBL document CHEMBL3433997, “St. Jude Leishmania screening dataset” (2016)

How the values were obtained:
Assay type in all cases: functional
[1] = target: Solute carrier family 2, facilitated glucose transporter member 1 (Homo sapiens) (UniProt P11166); assay: ST_JUDE_LEISH: Cytotoxicity at 2uM final concentration against transgenic Leishmania Mexicana promastigotes LmGLUT1 that are glucose transport deficient and complemented with the human glucose transporter GLUT1. Activity is measured by DNA content using SYBR green in vitro
Chain of Solute carrier family 2, facilitated glucose transporter member 1 (Homo sapiens) (P11166 whole entry): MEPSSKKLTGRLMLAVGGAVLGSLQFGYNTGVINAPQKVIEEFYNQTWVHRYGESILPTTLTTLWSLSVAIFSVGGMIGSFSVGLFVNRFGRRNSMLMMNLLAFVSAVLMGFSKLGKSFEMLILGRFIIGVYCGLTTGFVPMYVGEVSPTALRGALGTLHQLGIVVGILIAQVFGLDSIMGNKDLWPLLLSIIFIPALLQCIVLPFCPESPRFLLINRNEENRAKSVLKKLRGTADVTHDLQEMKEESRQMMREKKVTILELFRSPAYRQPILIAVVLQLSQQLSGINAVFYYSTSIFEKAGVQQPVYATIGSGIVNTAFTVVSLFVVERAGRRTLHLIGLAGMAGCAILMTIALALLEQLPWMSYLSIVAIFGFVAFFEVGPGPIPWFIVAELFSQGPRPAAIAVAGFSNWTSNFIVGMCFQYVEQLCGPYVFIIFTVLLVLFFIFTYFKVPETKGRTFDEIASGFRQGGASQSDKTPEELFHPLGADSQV

[2] = target: Hexose transporter 1 (Plasmodium falciparum) (UniProt O97467); assay: ST_JUDE_LEISH: Cytotoxicity at 2uM final concentration against transgenic Leishmania Mexicana promastigotes LmPfHT that are glucose transport deficient and complemented with the Plasmodium falciparum hexose transporter. Activity is measured by DNA content using SYBR green in vitro
[3] = target: Glucose transporter (Leishmania mexicana) (UniProt O61059); assay: ST_JUDE_LEISH: Cytotoxicity at 2uM final concentration against transgenic Leishmania Mexicana promastigotes LmGT2 that are glucose transport deficient and complemented with the L. Mexicana glucose transporter 2. Activity is measured by DNA content using SYBR green in vitro

Compound	inhibition [1]	inhibition [2]	inhibition [3]
CCNc1cc(C)nc(Nc2ccc(NS(=O)(=O)c3ccccc3)cc2)n1	17.8%	11%	5.64%
O=c1[nH]c2ccc(Nc3nccc(NCCc4ccccc4)n3)cc2[nH]1	1.91%	4.94%	5.12%
Cc1cc(O)c(-c2cccc(Oc3ccc(Cl)cc3)c2)c(C)n1	-1.02%	1.39%	-3.29%
CN(C)CCCOc1ccc(-c2nc(-c3ccc4c(c3)CCC4=NO)c(-c3ccncc3)[nH]2)cc1	2.55%	2.33%	1.24%
CCC(=O)Nc1ccc(Nc2nc(C)cc(N3CCCC3)n2)cc1	3.46%	12.4%	2.39%
Cc1ccc(O)cc1Nc1ccnc2cc(-c3ccccc3)ccc12	7.87%	8.41%	7.72%
COc1ccc(CN2CCCN(Cc3cccc(C(=O)Nc4ccc(C)c(F)c4)c3)CC2)cc1	0.27%	-1.26%	1.49%
CS(=O)(=O)CCNCc1cccc(-c2cc3nccc(Nc4ccc(Oc5ccccc5)cc4)c3cc2Cl)c1	-1.75%	0.05%	-0.97%
Cc1cc(Cl)c(S(=O)(=O)N2CCc3ccccc32)cc1OCC(=O)NC1CCCCC1	2.33%	1.17%	2.14%
Cc1cccc2nc(-c3cccc(-c4cccc(CNCCc5cccn5C)c4)c3)[nH]c12	0.04%	2.29%	-0.27%
CCc1ccc(CN2CCC(CNC(=O)c3cc(-c4cccc(C(F)(F)F)c4)cs3)C2)cc1 (stereo not given)	-2.78%	-0.98%	-1.61%
CN(C)c1ccc(-c2csc(C(=O)NCC3CCN(CCC(C)(C)C)C3)c2)cc1 (stereo not given)	-0.84%	-0.06%	0.06%
CS(=O)(=O)Nc1ccc(OCCCCCCOc2ccc(NS(C)(=O)=O)cc2)cc1	1.48%	3.08%	2.14%
O=C(NC1CCN(CCN2CCC(c3cn(CCO)c4ccccc34)CC2)CC1)c1ccc(-c2ccc(C(F)(F)F)cc2)cc1	-1.51%	3.18%	0.94%
COc1cc(OC)c2c(c1Cl)O[C@]1(C2=O)C(=O)C(Cc2ccccc2)(Cc2ccccc2)C(=O)C[C@H]1C	2.41%	3.13%	2.6%
N#Cc1ccc(-c2ccc(C(=O)NCCCCN3CCC(c4cn(CCO)c5ccccc45)CC3)cc2)cc1	-0.57%	-0.13%	0.2%
OCCn1c(CNCCCNc2nc3ccccc3[nH]2)cc2c(Cl)cc(Cl)cc21	82%	88.2%	80.5%
N#Cc1cccc(NC(=O)Nc2ccc(CC(=O)N3CCc4cc(Cl)c(N5CCN(C/C=C/c6ccccc6)CC5)cc43)cc2)c1	2.33%	4.39%	2.7%
O=C(Nc1ccc(-c2nc3ccccc3[nH]2)cc1)c1cccc([N+](=O)[O-])c1	1.01%	-1.86%	-1.09%
COc1c(I)cc(Cc2cnc(N)nc2N)cc1I	6.68%	4.23%	2.6%
Cc1[nH]c(C)c(-c2ccc(OCc3ccc(F)cc3)cc2)c(=O)c1Cl	-0.65%	-0.27%	-1.77%
Cc1nc(C)c(-c2ccc(Oc3cc(Cl)cc(Cl)c3)cc2)c(O)c1Cl	2.68%	3.03%	0.49%
COc1cccc(C(C)(C)NC[C@@H](O)[C@H](Cc2ccccc2)NC(=O)c2cc(C3CCCC3)cc(N3CCCCS3(=O)=O)c2F)c1	0.16%	2.15%	1.09%
O=C(/C=C/c1ccc(Cl)c(Cl)c1)NCCCCCN1CCN(C(=O)Nc2ccc(Cl)c(C(F)(F)F)c2)CC1	2.17%	0.61%	-1.28%

Compound	inhibition [1]	inhibition [2]	inhibition [3]
Cc1cccc2nc(-c3ccc(-c4cccc(CN5CCC(C(N)=O)CC5)c4)s3)[nH]c12	-1.68%	2.17%	1.29%
C=CCn1c(Sc2ccc(C#N)c([N+](=O)[O-])c2)nnc1-c1ccc(Cl)cc1	5.68%	5.18%	2.18%
CC(=O)N/N=C/[C@H](CCc1ccccc1)NC(=O)[C@H](CC(C)C)NC(=O)c1ccc(F)cc1	6.34%	4.34%	4.68%
N#CCCN1CCN(Cc2ccc(-c3cccc(-c4nc5cc(F)ccc5[nH]4)c3)cc2)CC1	2.61%	2.18%	3.17%
CC1CCC(C[C@@H](C(=O)N[C@@H](CCC(=O)N2CCCCC2)C(=O)Nc2nccs2)[C@H](C(C)C)N(O)C=O)CC1 (stereo not given in full)	3.85%	4.16%	3.44%
COc1cc(NC(=O)c2c(-c3c(Cl)cccc3Cl)noc2C)c(OC)cc1Cl	3%	4.65%	3.12%
CCCOc1ccc(NC(=O)c2cccs2)cc1Cl	10%	8.57%	9.7%
CCn1c(Sc2ccc(C#N)c([N+](=O)[O-])c2)nnc1-c1ccc(OC)cc1	2.25%	4.95%	2.61%
Cc1cc(NCCC(=O)NCc2cccc(F)c2)nc(NCCc2ccc(F)cc2)n1	5.01%	3.24%	3.7%
O=C(Nc1ccncc1)Nc1ccc2c(c1)CCN(C1CCC1)CC2	3.98%	3.34%	11%
S=C(NCCCCCN1CCC(c2c[nH]c3ccccc23)CC1)Nc1cc(Cl)cc(Cl)c1	0.38%	-0.55%	0.49%
Cc1cc(N2CCCC2=O)ccc1-c1ccc(C(=O)N2CCC(Oc3cccc(Cl)c3)CC2)cc1	0.43%	1.95%	3.87%
NS(=O)(=O)c1cccc(Br)c1	2.38%	0.12%	2.22%
CCS(=O)(=O)Nc1ccc2[nH]cc(C3CCN(CCC4CCN(C(=O)/C=C/c5ccc(Cl)c(Cl)c5)CC4)CC3)c2c1	2.73%	4.42%	1.91%
N#Cc1ccc2c(c1)CN(C1CCC(NC(=O)c3cc(-c4ccc(Cl)cc4)cs3)CC1)CCC2 (stereo not given)	3.29%	0.21%	1.7%
CCOc1c(Br)cc(Cl)cc1CNCCCNc1nc2ccccc2[nH]1	1.77%	1.74%	3%
O=C(NC1CC1)c1ccc(N2CCCC(COc3ccccc3F)C2)nc1 (stereo not given)	2.73%	1.75%	2.62%
Cc1cc(Nc2cccc(C(F)(F)F)c2)nc2ccc(NC(=O)c3ccc(=O)[nH]c3)cc12	-0.79%	-0.69%	-0.59%
COc1ccc(-c2cccc(NC(=O)c3cccc(C#N)c3)c2)cc1CN1CCCC1	12.1%	15.9%	5.27%
CNC(=O)C1Cc2c([nH]c3ccc(Br)cc23)C2(CCN(CCc3ccccc3)CC2)N1 (stereo not given)	5.38%	3.44%	6.65%
Cc1cc(-c2cc(-c3ccc(OCCN(C)C)cc3)[nH]c2-c2ccc3c(c2)CCC3=NO)ccn1	4.92%	3.52%	2.39%
CCC1CN(S(=O)(=O)c2ccc3c(c2)NC(=O)CC(=O)N3)c2cc(Cl)ccc2O1 (stereo not given)	2.65%	2.92%	3.29%
CNCCNCc1ccc(-c2ccc(-c3nc4cc(F)ccc4[nH]3)s2)cc1	9.52%	7.79%	8.77%
O=C(/C=C/c1ccc(Cl)c(Cl)c1)NCCCCCN1CCC(NC(=O)Nc2cc(F)cc(F)c2)CC1	-0.2%	1.46%	4.15%

Compound	inhibition [1]	inhibition [2]	inhibition [3]
CCCCCCNCc1c(O)ccc2c(CNCCCCCC)c(O)ccc12	-0.62%	-0.78%	0.36%
COc1ccc(NC(=O)[C@H](Cc2ccccc2)Nc2cc(C)nc(NCC3CCCCC3)n2)cc1	1.62%	2.59%	0.65%
Cc1cccc2nc(-c3cccc(-c4ccc(NC(=O)Nc5ccc(F)c(F)c5F)cc4)c3)[nH]c12	1.49%	1.47%	3.22%
CC(C)N1CCN(c2ccc(OCCCCN3CCN(c4cccc(Cl)c4Cl)CC3)c(C(F)(F)F)c2)CC1	-0.92%	-1.01%	0.98%
Cc1cc(-c2ccc(Cl)cc2)c2c(N)c(C(=O)Nc3ccc(F)cc3)sc2n1	0.19%	-2.52%	0.35%
Cc1ccccc1OCC(=O)Nc1ccc(-c2nc3cc4ccccc4cc3[nH]2)cc1	7.32%	3.71%	4.05%
CCOc1ccc2nc3cc(NC(=O)c4ccco4)ccc3c(N)c2c1	3.66%	3.27%	2.78%
CC1CN(c2ccc(NC(=O)c3ccsc3)cc2C(=O)N2CCN(Cc3ccc(C(C)(C)C)cc3)CC2)CC(C)O1 (stereo not given)	-1.24%	1.1%	0.3%
Cc1ccc2c(c1)NCC21CCN(C[C@@H](O)C2CCN(c3cc(C#N)ccn3)CC2)CC1C (stereo not given in full)	-1.68%	0%	-3.72%
O=C(Nc1ccc(-c2ccccc2)cc1)Nc1cccc(Cn2ncc(N3CCNCC3)c(Cl)c2=O)c1	-0.79%	1.65%	6.76%
Cc1ccc2sc(N3CCN(C(=O)c4ccc([N+](=O)[O-])o4)CC3)nc2c1C	44.5%	44.3%	13.7%
CC(C)(C)c1ccc(NC(=O)c2ccc(CN3CCCN(Cc4cccc(O)c4)CC3)cc2)cc1	0.52%	0.08%	2.02%
CCC(C)CC(=O)Nc1ccc(OC)c(S(=O)(=O)N[C@@H]2CCN(C#N)C2)c1 (stereo not given in full)	-0.28%	-0.4%	-0.94%
COC(=O)c1cccc(N2CCN(CCCNC(=O)/C(=C/C=C/c3cc4cc(Cl)c(Cl)cc4[nH]3)OC)CC2)c1	2.24%	0.95%	-1.57%
COc1ccccc1CNc1ccnc(NCCc2cccc(C(F)(F)F)c2)n1	7.85%	8.92%	2.54%
Cc1ccc(S(=O)(=O)NC2CCN(c3ccnc4cc(Cl)ccc34)C2)cc1 (stereo not given)	3.79%	3.39%	4.19%
Cc1c(F)cc(C(=O)NC2CC2)cc1-c1ccc2c(c1)c(C)nn2S(=O)(=O)c1cccs1	4.6%	3.16%	2.8%
Clc1ccc(Nc2nc(Nc3ccc(Cl)c(Cl)c3)nc(Sc3nc4ccccc4[nH]3)n2)cc1Cl	8.07%	9.05%	7.05%
COc1cc2c(C3CCN(CC4CCN(C(=O)/C=C/c5ccc(Cl)c(Cl)c5)CC4)CC3)c[nH]c2cn1	2.4%	-0.95%	-0.88%
CN1CCC(C(=O)N(Cc2ccc(-c3ccc(CNCCc4ccc(S(C)(=O)=O)cc4)cn3)cc2)Cc2ccc3c(c2)OCO3)CC1	2.03%	0.87%	3.77%
COc1cc2c(cc1S(=O)(=O)c1ccc(NC(=O)Nc3ccc(F)cc3)cc1)CCN(C)CC2	3.01%	2.22%	3.04%
O=C(CCCCCNC(=O)c1ccc(O)c(-c2ccc(Cl)c(Cl)c2)c1)NCCN1CCCCC1	2.71%	2.46%	3.45%
